In PubChem BioAssay:
Unmarked numbers belong to inactive results. For some assays here: Measured potencies and affinities stand elsewhere. The source made the active and inactive calls. Unless noted, no rule for the calls is given here.

Experiments:
[1] = antimalarial activity against Dd2 strain (AID 2302;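 active = growth inhibition above 50% at the single 2 µM test dose, taken to imply half-maximal potency below 2 µM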;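 also: 0% = DMSO untreated growth and 100% = chloroquine plus artemisinin killed control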); conditions: P. falciparum Dd2 in RBCs, LDH growth readout, 72 h; at 2 µM; hits give high values
[2] = human hepatoma cell viability loss – ATP luminescence, cytotoxicity control for P. falciparum antimalarial project, primary screen (AID 2303;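 active = inhibition above 50%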;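 also: 0% = DMSO wells and 100% = digitonin-killed cells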); conditions: HepG2 viability, 24-48 h, at 10 µM, hits give high values
[3] = target: L-lactate dehydrogenase (Plasmodium falciparum (isolate CDC / Honduras)) (UniProt Q27743); assay: PfLDH activity inhibition – cell lysate, 3D7 strain, counter-screen for P. falciparum growth inhibition project (AID 2304);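 also: 0% = vehicle and 100% = reference inhibitor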; conditions: P. falciparum 3D7 crude extract, LDH APAD/NBT absorbance; at 2 µM; hits give high values
Sequence of L-lactate dehydrogenase (Plasmodium falciparum (isolate CDC / Honduras)) (Q27743 whole entry, looked up): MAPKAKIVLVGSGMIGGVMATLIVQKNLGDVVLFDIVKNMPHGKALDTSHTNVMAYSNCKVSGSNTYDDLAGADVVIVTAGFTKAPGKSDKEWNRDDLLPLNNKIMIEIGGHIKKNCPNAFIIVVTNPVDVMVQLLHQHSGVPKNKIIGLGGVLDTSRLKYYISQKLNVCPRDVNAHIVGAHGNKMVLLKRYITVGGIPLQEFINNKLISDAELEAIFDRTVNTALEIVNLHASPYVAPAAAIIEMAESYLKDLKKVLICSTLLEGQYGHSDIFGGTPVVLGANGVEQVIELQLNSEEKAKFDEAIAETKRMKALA

[4] = inhibition of 3D7 malaria parasite growth – strain 3D7 (AID 2306);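 also: 0% = DMSO wells and 100% = chloroquine plus artemisinin control wells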; conditions: P. falciparum 3D7 erythrocytic growth, LDH absorbance, 72 h; at 2 µM; hits give high values
[5] = target: Calcium-dependent protein kinase 1 (Plasmodium falciparum (isolate 3D7)) (UniProt P62344); assay: PfCDPK1 kinase inhibitors, biochemical, TCAMS library (AID 1159585; cut-off not given, nearly all actives have IC50 up to about 0.98 µM;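 also: inhibitors leave more ATP so luminescence rises with inhibition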); conditions: recombinant PfCDPK1, Kinase-Glo ATP depletion luminescence
Sequence of Calcium-dependent protein kinase 1 (Plasmodium falciparum (isolate 3D7)) (P62344 whole entry, looked up): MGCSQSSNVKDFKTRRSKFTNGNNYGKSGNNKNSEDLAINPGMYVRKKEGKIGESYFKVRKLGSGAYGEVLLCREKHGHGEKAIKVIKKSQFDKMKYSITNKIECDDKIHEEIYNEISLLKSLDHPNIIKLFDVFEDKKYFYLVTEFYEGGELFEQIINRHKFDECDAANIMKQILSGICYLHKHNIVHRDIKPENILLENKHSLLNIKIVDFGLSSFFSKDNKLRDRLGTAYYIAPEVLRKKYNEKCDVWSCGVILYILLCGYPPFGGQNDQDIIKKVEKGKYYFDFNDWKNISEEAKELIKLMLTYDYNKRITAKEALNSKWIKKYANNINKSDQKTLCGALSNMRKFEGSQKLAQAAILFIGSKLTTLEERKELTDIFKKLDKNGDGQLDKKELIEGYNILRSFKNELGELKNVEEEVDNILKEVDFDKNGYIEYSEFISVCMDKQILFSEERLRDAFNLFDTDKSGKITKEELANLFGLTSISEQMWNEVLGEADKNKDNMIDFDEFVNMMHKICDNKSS

[6] = target: Plasmodium falciparum protein kinase 6 (PK6, PF3D7_1337100) (UniProt Q8IDW1); assay: PfPK6 kinase inhibitors, biochemical, TCAMS library (AID 1159586); conditions: recombinant PfPK6, Kinase-Glo ATP depletion luminescence
Sequence of Plasmodium falciparum protein kinase 6 (PK6, PF3D7_1337100) (Q8IDW1 1-305): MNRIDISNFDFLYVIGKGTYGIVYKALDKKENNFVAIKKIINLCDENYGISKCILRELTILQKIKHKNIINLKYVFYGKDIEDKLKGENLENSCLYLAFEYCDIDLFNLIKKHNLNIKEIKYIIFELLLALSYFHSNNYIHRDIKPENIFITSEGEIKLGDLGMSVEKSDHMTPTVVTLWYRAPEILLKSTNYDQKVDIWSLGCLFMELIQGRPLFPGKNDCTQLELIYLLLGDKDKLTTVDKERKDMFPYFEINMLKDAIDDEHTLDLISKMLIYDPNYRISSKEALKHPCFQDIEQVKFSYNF

[7] = target: Protein kinase 7 (PK7), Plasmodium falciparum 3D7 (PF3D7_0213400) (UniProt Q7YTF7); assay: inhibition of Plasmodium PK7 catalytic activity – biochemical, TCAMS antimalarial set, Kinase-Glo luminescence (AID 1159587); conditions: recombinant PfPK7, Kinase-Glo ATP depletion luminescence
Sequence of Protein kinase 7 (PK7), Plasmodium falciparum 3D7 (PF3D7_0213400) (Q7YTF7 1-343): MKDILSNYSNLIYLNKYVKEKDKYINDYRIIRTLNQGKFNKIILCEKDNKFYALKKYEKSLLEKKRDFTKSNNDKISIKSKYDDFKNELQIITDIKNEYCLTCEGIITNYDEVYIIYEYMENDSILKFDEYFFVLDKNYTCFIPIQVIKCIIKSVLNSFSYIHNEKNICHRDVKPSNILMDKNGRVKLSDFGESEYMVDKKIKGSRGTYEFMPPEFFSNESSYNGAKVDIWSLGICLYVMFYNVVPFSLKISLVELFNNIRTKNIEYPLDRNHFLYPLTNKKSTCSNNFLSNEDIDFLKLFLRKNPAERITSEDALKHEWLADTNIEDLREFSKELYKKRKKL

[8] = target: Calcium-dependent protein kinase 4 (Plasmodium falciparum (isolate 3D7)) (UniProt Q8IBS5); assay: PfCDPK4 kinase inhibitors, biochemical, TCAMS library (AID 1159588; cut-off not given, nearly all actives have IC50 up to about 0.91 µM); conditions: recombinant PfCDPK4, Kinase-Glo ATP depletion luminescence
Sequence of Calcium-dependent protein kinase 4 (Plasmodium falciparum (isolate 3D7)) (Q8IBS5 whole entry, looked up): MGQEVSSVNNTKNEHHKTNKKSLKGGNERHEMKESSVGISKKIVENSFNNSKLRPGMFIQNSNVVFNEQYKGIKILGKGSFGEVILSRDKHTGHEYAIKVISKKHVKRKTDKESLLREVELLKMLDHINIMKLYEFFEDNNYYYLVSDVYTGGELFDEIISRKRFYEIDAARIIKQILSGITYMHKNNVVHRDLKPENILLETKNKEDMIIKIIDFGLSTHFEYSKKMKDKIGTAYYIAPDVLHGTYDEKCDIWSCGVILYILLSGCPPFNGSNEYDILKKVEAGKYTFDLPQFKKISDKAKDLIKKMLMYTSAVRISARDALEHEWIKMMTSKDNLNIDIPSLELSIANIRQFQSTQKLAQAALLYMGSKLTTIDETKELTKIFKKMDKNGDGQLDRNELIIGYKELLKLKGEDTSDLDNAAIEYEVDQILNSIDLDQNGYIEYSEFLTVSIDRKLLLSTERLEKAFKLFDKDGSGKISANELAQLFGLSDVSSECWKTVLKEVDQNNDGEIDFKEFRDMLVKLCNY

SMILES | growth inhibition [1] | inhibition [2] | inhibition [3] [%] | growth inhibition [4] | outcome [5] | outcome [6] | outcome [7] | outcome [8]
O=C(N1CCN(c2ccnc3cc4c(cc23)N(Cc2ccccc2)CC4)CC1)C(F)(F)F | 100% (active) | 8% | 3 | 100% (active) | inactive | inactive | inactive | inactive
Cc1nc(-c2nc(N3CCC(C(N)=O)CC3)ncc2-c2ccsc2)sc1C | 33% | -8% | -11 | 93% (active) | inactive | inactive | inactive | inactive
COc1cc(C(=O)N2CCOC(CCN3CCC(Cc4ccc(F)cc4)CC3)(c3ccc(Cl)c(Cl)c3)C2)cc(OC)c1OC (stereo not given) | 58% (active) | 44% | -5 | 88% (active) | inactive | inactive | inactive | inactive
CCSc1nnc(C2CCCN(CC(=O)Nc3cc(C(F)(F)F)ccc3Cl)C2)n1CC (stereo not given) | 96% (active) | 0% | 5 | 99% (active) | inactive | inactive | inactive | inactive
CCCOc1ccc(-c2nonc2NC(=O)c2ccccc2OC)cc1OCCC | 82% (active) | 23% | -1 | 98% (active) | inactive | inactive | inactive | inactive
CC(C)S(=O)(=O)N1CCN(Cc2ccc3c(c2)nc(NC(=O)c2ccsc2)n3C[C@H](O)c2ccccc2)CC1 | 72% (active) | 56% (active) | 0 | 91% (active) | inactive | inactive | inactive | inactive
O=S1c2ccccc2Sc2ccccc21 | -1% | 48% | 6 | 99% (active) | inactive | inactive | inactive | inactive
CC(Cc1ccc(CNC(=O)c2ccc(CC(C)NCCc3cccc(Cl)c3)cc2)cc1)NCCc1cccc(Cl)c1 (stereo not given) | 66% (active) | 99% (active) | -2 | 99% (active) | inactive | inactive | inactive | inactive
Cc1cc(NN=Cc2ccccc2)c2cc(F)ccc2n1 | 94% (active) | 11% | -1 | 101% (active) | inactive | inactive | inactive | inactive
COc1cccc(C(=O)NC(NC(=S)Nc2ccc(OC)cc2[N+](=O)[O-])C(Cl)(Cl)Cl)c1 (stereo not given) | 49% | 9% | -2 | 99% (active) | inactive | inactive | inactive | inactive
NCc1ccc(-c2ccccc2CNC2CCN(Cc3ccccc3)CC2)cc1 | 3% | 20% | -2 | 94% (active) | inactive | inactive | inactive | inactive
CN(C)S(=O)(=O)c1ccc(N2CCN(CCC3(c4cccc(F)c4)CCN(C(=O)C(C)(C)C)CC3)CC2)c2nonc12 | 85% (active) | 8% | -1 | 91% (active) | inactive | inactive | inactive | inactive
O=C(NC1CCC(CCN2Cc3cccc(C(F)(F)F)c3C2)CC1)c1cccc(-c2cccnc2)c1 (stereo not given) | 67% (active) | 26% | 2 | 100% (active) | inactive | inactive | inactive | inactive
CCCC(=O)NC(c1cccs1)c1cc(Cl)c2cccnc2c1O (stereo not given) | 61% (active) | 51% (active) | -4 | 87% (active) | inactive | inactive | inactive | inactive
CC1CCCCN1S(=O)(=O)c1ccc(NC(=O)c2cc(-c3ccccc3O)n[nH]2)cc1 (stereo not given) | 96% (active) | 26% | -1 | 90% (active) | inactive | inactive | inactive | inactive
Cc1nc2ccc(Nc3nccc(-c4c(-c5cccc(NC(=O)c6c(F)cccc6F)c5)nn5ccccc45)n3)cc2nc1C | 45% | 55% (active) | 0 | 91% (active) | inactive | inactive | inactive | inactive
O=C(Nc1ccccc1)NC1CCN(CCC2(c3ccc(Cl)c(Cl)c3)COCN(C(=O)c3ccccc3)C2)C1 (stereo not given) | 81% (active) | 23% | 3 | 92% (active) | inactive | inactive | inactive | inactive
CN(C)CCNC(=O)c1ccc(-c2ccc3c(Nc4ccccc4)c(C(N)=O)cnc3c2)cc1 | 68% (active) | 9% | 6 | 99% (active) | inactive | inactive | inactive | inactive
Cc1nc2ccc3ccc(CNc4ccc5c(c4)CN([C@@H](CCC(=O)O)C(=O)O)C5=O)cc3c2c(=O)[nH]1 | 95% (active) | 41% | 2 | 94% (active) | inactive | inactive | inactive | inactive
CCOC(=O)C1=C(C)N=c2sc(=Cc3cc(Cl)ccc3O)c(=O)n2C1c1ccc2c(c1)OCO2 (stereo not given) | 91% (active) | -2% | -1 | 96% (active) | inactive | inactive | inactive | inactive

SMILES | growth inhibition [1] | inhibition [2] | inhibition [3] [%] | growth inhibition [4] | outcome [5] | outcome [6] | outcome [7] | outcome [8]
NC(=NCc1ccccc1)Nc1nc(-c2ccc(OCCCn3ccnc3)cc2)cs1 | 55% (active) | 10% | 2 | 100% (active) | inactive | inactive | inactive | inactive
CCOC(=O)c1c(CN(CC)CC)n(-c2ccccc2)c2cc(Br)c(O)cc12 | 46% | 14% | -5 | 93% (active) | inactive | inactive | inactive | inactive
CCNc1nc(OCC(F)(F)F)nc(N(c2ccccc2)c2ccccc2)n1 | 83% (active) | 5% | 1 | 100% (active) | inactive | inactive | inactive | inactive
NCC1CCCN1Cc1cccc(-c2ccc(-c3nc4ccc(C(F)(F)F)cc4[nH]3)s2)c1 (stereo not given) | 96% (active) | 17% | -3 | 102% (active) | inactive | inactive | inactive | inactive
CN1CC=C(c2csc3ccc(NC(=O)Nc4ccc(-c5ccncc5)c5ccccc45)cc23)CC1 | 99% (active) | 20% | 1 | 93% (active) | inactive | inactive | inactive | inactive
O=C(N[C@@H](CC1CCCCC1)C(=O)NCc1cccc(C(F)(F)F)c1)c1ccc(O)c(-c2ccc(Cl)c(Cl)c2)c1 | 100% (active) | -5% | 5 | 98% (active) | inactive | inactive | inactive | inactive
COc1cccc(CNC[C@@H](O)[C@H](Cc2ccccc2)NC(=O)c2cc(N3CCCC3=O)c3[nH]cc(C(C)C)c3c2)c1 | 98% (active) | 5% | 3 | 96% (active) | inactive | inactive | inactive | inactive
Nc1ncc(OC2CCCCC2)c(N)n1 | -1% | -4% | -1 | 94% (active) | inactive | inactive | inactive | inactive
CCCCCN1CCCC(NS(=O)(=O)c2ccc(C(=O)Nc3cccc(C(F)(F)F)c3)cc2)C1 (stereo not given) | 3% | 30% | 5 | 97% (active) | inactive | inactive | inactive | inactive
O=c1cc(NCCCNCc2cccc(Oc3ccccc3)c2)[nH]c2ccccc12 | 67% (active) | -4% | -1 | 93% (active) | inactive | inactive | inactive | inactive
CC(C)=CCc1c(-c2ccc(O)cc2O)oc2c3c(cc(O)c2c1=O)OC(C)(C)C=C3 | 8% | 1% | 5 | 89% (active) | inactive | inactive | inactive | inactive
O=C(O)C[C@H](NC(=O)c1cc(-c2ccc3c(c2)OCO3)no1)C(=O)O (tested in a mixture with another compound) | -3% | -4% | -2 | 98% (active) | inactive | inactive | inactive | inactive
O=C(Cc1ccc(Cl)cc1)Nc1cc(Cl)ccc1Cn1cnc(N2CCNCC2)cc1=O | 2% | 9% | -4 | 97% (active) | inactive | inactive | inactive | inactive
CN1CCCc2ccc(NC(=O)c3cnc(-c4ccccc4)cn3)cc21 | 82% (active) | 24% | 2 | 87% (active) | inactive | inactive | inactive | inactive
COc1ccc(CCN(C)CCCN2CCC(NC(=O)c3cccc4c(=O)c5ccccc5[nH]c34)CC2)cc1OC | 72% (active) | 19% | 2 | 99% (active) | inactive | inactive | inactive | inactive
CN(C(=O)c1ccccc1)[C@@H]1c2cc(C#N)ccc2OC(C)(C)[C@H]1O | 4% | 8% | -3 | 97% (active) | inactive | inactive | inactive | inactive
COc1ccc(CN2CCC(CN3CC4(OC3=O)c3ccccc3-c3ccccc34)C2)c(O)c1 (stereo not given) | 79% (active) | 22% | -7 | 101% (active) | inactive | inactive | inactive | inactive
O=C(Nc1ccc(-c2ccccc2)cc1)Nc1cccc(Cn2nc(Cl)c(N3CCNCC3)cc2=O)c1 | 79% (active) | 15% | -2 | 102% (active) | inactive | inactive | inactive | inactive
NC(=O)CCC(NC(=O)CNC(=O)Nc1cccc(C(F)(F)F)c1)C(=O)O (stereo not given) | 93% (active) | 1% | 4 | 97% (active) | inactive | inactive | inactive | inactive
CCN(CC)CCN(Cc1ccc(-c2ccc(C(F)(F)F)cc2)cc1)C(=O)Cn1c(CCc2cccc(C#N)c2)nc(=O)c2ccccc21 | 47% | 36% | -1 | 101% (active) | inactive | inactive | inactive | inactive
